Source: PubChem
HT1080 IDH1KD tx = HT-1080 IDH1 knockdown cell toxicity (counter line); HT-1080 IDH1 knockdown viability, ATP luminescence, 48 h; Potency, µM (top dose mostly 46.1 µM), most hits filed as cytotoxic; hit rate 2% among 360,000; AID 686971
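IDH1KD HT-1080 cells, 750/well, RPMI + 5% FBS; compound pinned after 2 h settling; 48 h, 37 °C; CellTiter-Glo luminescence; % activity normalised to DMSO and no-cell wells; curves fitted, classed by r2 and efficacy.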
TDP1 cell noCPT = qHTS for Inhibitors of human tyrosyl-DNA phosphodiesterase 1 (TDP1): qHTS in cells in absence of CPT | DT40 Tdp1-/- hTDP1 cells, no CPT, ATP luminescence, 48 h | Potency, µM (top dose mostly 46.2 µM), most hits filed as inhibitors | hit rate 15% among 420,000 | AID 686978, 2013; note: nearly all actives have a fitted effect of over 55% in size
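Luminescent ATP content (CellTiter-Glo) served as the growth readout. Knockout chicken DT40 cells expressing human TDP1 were exposed to compounds without camptothecin for a minimum 48 hr at 37 °C.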
IL1B secr inh = blocks inflammasome-driven IL-1 beta release. THP-1 LPS/ATP IL-1B secretion, AlphaLISA, 16 h; active compounds read low. activity change, % at 57.5 µM. hit rate 4.7% among 360,000. AID 743279; in the data active = activity change below about -50%; inconclusive = mostly about -30% to -49%
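THP-1 cells pretreated 1 hr with compounds (up to 57.5 uM final), then stimulated with LPS (250 ng/mL final) plus ATP (1.25 mM final); secreted IL-1B measured by AlphaLISA after 16 hr, decreased signal indicating inhibition.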
TDP1 cell CPT = DT40-hTDP1 cell growth loss with CPT; AID 686979; Potency, µM (doses to about 46.2 µM), hits mostly inhibitors; hit rate 12% among 420,000; chicken DT40 Tdp1-/-;hTDP1 cells + 20 nM CPT, ATP luminescence, 48 h; note: nearly all actives have a fitted effect of over 55% in size
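Chicken DT40 Tdp1-/- cells stably complemented with human TDP1 were seeded at 400 cells/well in medium containing 20 nM camptothecin, exposed to pin-transferred compounds, and grown at 37 °C for at least 48 hr. Viability was read as ATP luminescence.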
HT1080-NT tox = kills 2HG-producing HT-1080-NT fibrosarcoma cells. HT-1080-NT fibrosarcoma viability, CellTiter-Glo ATP luminescence, 48 h. Potency, µM (series often up to 46.1 µM), usual class: cytotoxic. hit rate 1.6% among 360,000. AID 686970;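 note: NT is the 2HG producing partner of a matched IDH1 knockdown line; nearly all actives have a fitted effect of over 55% in size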
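Toxicity toward the 2HG-producing NT line was scored as %Activity, normalised to DMSO and no-cell wells, from CellTiter-Glo luminescence after 48 hours' treatment.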
A number is an active result; i = inactive; ? = inconclusive; nt = not tested or not shown; [ ] = another dose, or the depositor's remark. The list is not random: actives were taken first. Their share in the collection is about 19%. Unless noted, calls come from the whole dose curve; as a rule, active = well fitted curve in the direction sought with a large enough effect; inconclusive = small, poorly fitted or top-dose-only effect, or another doubt; inactive = no such curve, though single readings can be large; an effect the other way counts as inactive or inconclusive.

SMILES	HT1080 IDH1KD tx	TDP1 cell noCPT	IL1B secr inh	TDP1 cell CPT	HT1080-NT tox
CC1CCCC(NC(=O)NC(=O)CCl)C1C (configuration not stated)	i	3.7µM	-63	3.7µM	i
Cc1ccc(NC(=O)c2ccc3ccccc3n2)cc1S(=O)(=O)N(C)C	i	12µM	i	?	i
CCN(CC)CCSc1nc2ccccc2n1Cc1ccccc1	i	16.4µM	i	?	i
Cc1ccccc1C(=O)O/N=C(\N)Cc1cccs1	18µM	i	-61	?	?
COc1cc(CC(=O)OCC(=O)Nc2sccc2C(N)=O)cc(OC)c1OC	i	16.4µM	i	29.1µM	i
COc1ccc(NC(=O)CSc2nc3ccc(OC)cc3[nH]2)cc1	i	i	i	i	i
CCn1nc(NC(=O)c2ccncc2)c2cc3cc(C)ccc3nc21	i	23µM	?	?	i
CCOC(=O)Cc1csc(NC(=O)COc2ccc(N(C)S(=O)(=O)c3cccs3)cc2)n1	i	29µM	i	?	i
CC(C)Cn1c(N)c(C(=O)COC(=O)c2ccc3c(c2)OCCO3)c(=O)n(C)c1=O	i	20.6µM	i	18.4µM	i
CCCCCC#CCC#CCC#CCC#CCCCC(=O)O	nt	i[4.12 µM]	nt	i[4.12 µM]	nt
Cc1cc(NC(=O)CSc2nc3cc(Cl)ccc3c(=O)n2C(C)C)no1	i	i	i	?	i
CC(=O)Nc1cccc(OCCCNC(=O)c2ccc(F)cc2)c1	i	i	i	i	i
NC(=O)c1nc(N2CCOCC2)nc(N2CCOCC2)n1	i	14µM	i	14µM	i
O=C(CN1CCNCC1)NC1CCCCC1	nt	i	nt	i	nt
O=C(CSc1nc2[nH]ncc2c(=O)[nH]1)Nc1cc(C(F)(F)F)ccc1Cl	i	?	i	i	i
COc1ccc(OC)c(NC(=O)C2=C(C)Nc3ncnn3C2c2cccs2)c1 (configuration not stated)	i	i	i	i	i
CC(=O)Nc1cccc(OCCCNC(=O)c2ccc(C(C)(C)C)cc2)c1	15µM	?	i	?	?
O=C(CCC(=O)N1CCN(c2ccccn2)CC1)c1cccs1	i	i	i	?	i
O=C(O)c1cccc(Nc2ncnc3sccc23)c1	i	i	i	i	i
COc1ccc(CCNC(=O)c2cnc3ccc(C)cn3c2=O)cc1OC	nt	?	nt	20.6µM	nt
CC(=O)NC(C)(c1ccccc1)c1nc(-c2ccncc2)cs1 (configuration not stated)	i	i	i	i	i
O=C1C2CCCN2C(=O)N1CCN1CCN(c2cccc(C(F)(F)F)c2)CC1 (configuration not stated)	i	8.2µM	i	i	i
CCOC(=O)c1c(NC(=O)c2ccccc2Br)sc2c1CCc1ccccc1-2	i	18µM	i	?	i
Cc1cc(OCCCn2ccnc2)ccc1C(C)C	i	20.6µM	i	?	i
COc1ccc(/C=N/Nc2nncc3ccccc23)c(OC)c1	i	?	i	25.9µM	i
SMILES	HT1080 IDH1KD tx	TDP1 cell noCPT	IL1B secr inh	TDP1 cell CPT	HT1080-NT tox
COc1ccc(C(=O)COc2ccc(C)cc2NC(C)=O)cc1	i	21µM	i	?	i
Cc1ccc(C)c(N2CCN(C(=O)CCc3nc(-c4ccccc4C(F)(F)F)no3)CC2)c1	i	?	?	?	i
Cn1c2c(c(=O)n(C)c1=O)C(C(F)(F)F)(C(F)(F)F)N=C(C1CCCCC1)N2	i	26µM	i	18µM	i
Cc1ccc(CNC(=O)C(Cc2ccccc2)NS(=O)(=O)c2cccs2)cc1 (configuration not stated)	i	i	i	?	i
CC1(C)C2CC=C(/C=N/NC(=O)c3ccccc3O)C1C2 (configuration not stated)	i	i	i	i	i
OC1(c2cccnc2)CCN(Cc2ccc3c(c2)CN(Cc2cc(F)ccc2F)CCO3)CC1	nt	?	nt	i[9.04 µM]	nt
Cc1cc(C)c2c(CN(Cc3ccccc3)Cc3ccccc3)cc(=O)oc2c1	i	16µM	i	23µM	i
CC(C)(C)c1ccc(C(=O)NCCC(=O)NCc2ccc(F)cc2)cc1	i	?	i	i	i
COc1ccccc1N1CCN(C(=O)CCc2nnc3ccc(N4CCOCC4)nn23)CC1	i	i	i	i	i
COc1ccc(C2=NS(=O)(=O)N(C)C(C(=O)N3CCC(C(N)=O)CC3)=C2)cc1	i	i	i	i	i
CNC(=S)N/N=C/C1=CCC2CC1C2(C)C (configuration not stated)	i	?	i	7.3µM	i
CCN(CC)C(=O)c1nn(-c2ccccc2)c2c1C1CCC2(C)C1(C)C (configuration not stated)	i	16µM	?	23µM	i
Cc1[nH]c(=O)[nH]c(=O)c1C1N2CC3(C(C)C)CN1CC(C(C)C)(C2)C3=O (configuration not stated)	nt	i	nt	i	nt
Cc1cccn2c(=O)nc(SCC(=O)N3CCN(c4ccccc4)CC3)nc12	i	i	i	i	i
C=CCn1c(C(C)NC(=O)c2cccc(C)c2)n[nH]c1=S (configuration not stated)	i	i	i	i	i
Cc1ccc(NC(=S)NC(NC(=O)c2ccccc2C)C(Cl)(Cl)Cl)c(C)c1 (configuration not stated)	?	?	i	?	?
COc1cc(-c2cc(C(=O)Nc3ccc(O)cc3)c3ccccc3n2)cc(OC)c1OC	?	?	-52	10µM	?
COc1ccc([C@H]2CC(=O)C=C(c3cccc(CO)c3)C2)cc1	i	?	i	?	i
COc1ccc2cc3cc(C(=O)NCc4ccc5c(c4)OCO5)oc3nc2c1	i	i	i	i	i
COc1ccc(CCNc2nc3ccccc3c3nc(-c4cccc(C)c4)nn23)cc1OC	nt	7.3µM	nt	?	nt
Cn1c(=O)c2cc(NC(=O)CCc3cccnc3)ccc2n1Cc1ccc(F)cc1	i	?	i	16µM	i
COc1cccc(C(=O)Nc2ccc3nc(SCC(=O)N4CCc5ccccc54)sc3c2)c1	nt	4.6µM	nt	3.3µM	nt
NS(=O)(=O)c1ccc(CNC(=O)Cc2ccc(S(=O)(=O)N3CCOCC3)s2)cc1	i	i	i	i	i
O=C(NNc1nc(-c2ccccc2)cs1)c1cccs1	?	23µM	i	?	?
Cc1ccc(C(=O)c2ccccc2C(=O)OCC(=O)NCCc2ccc(Cl)cc2Cl)cc1	i	?	i	?	i
SMILES	HT1080 IDH1KD tx	TDP1 cell noCPT	IL1B secr inh	TDP1 cell CPT	HT1080-NT tox
Cc1ccc(S(=O)(=O)Nc2c(C)cc([N+](=O)[O-])cc2C)cc1	i	?	i	i	i
CC(=O)CCS(=O)(=O)c1ccc(Oc2ccc(S(=O)(=O)CCC(C)=O)cc2)cc1	?	8.2µM	-74.9	3.66µM	?
O=C(O)[C@H]1CN[C@H](C(=O)O)C1	nt	i	nt	i	nt
C/C(=N\NC(=O)c1cccc(Br)c1)c1cccc(NC(=O)c2ccc(C)o2)c1	i	?	i	i	i
CCCc1c(-c2ccc(Cl)cc2)ncn1Cc1cccc(-c2ccccc2)c1	?	3.3µM	i	5.2µM	?
O=C1C2C3C=CC(C4CC34)C2C(=O)N1/N=C/c1ccc(-c2ccc(Cl)cc2[N+](=O)[O-])o1 (configuration not stated)	i[9.24 µM]	?	i	?	i
Cc1cc(Cl)c(OCCOCCN2CCC(C)CC2)c(Br)c1	i	16µM	-57	23µM	i
